DT40 TDP1 no CPT – qHTS for Inhibitors of human tyrosyl-DNA phosphodiesterase 1 (TDP1): qHTS in cells in absence of CPT; DT40 Tdp1-/- hTDP1 cells, no CPT, ATP luminescence, 48 h; Potency, µM (titrated, usually from 46.2 µM), for inactives: top-dose activity change, negative = growth inhibition, actives largely listed as inhibitors; actives 15% (n = 420,000); note: nearly all actives have a fitted effect of over 55% in size
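Chicken DT40 Tdp1-/- cells stably complemented with human TDP1 were seeded at 400 cells/well with DMSO in place of 20 nM camptothecin. After compound pinning, cells grew at least 48 hr at 37 °C; viability read by CellTiter-Glo luminescence.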
12-LOX inh – inhibitors of human 12S-lipoxygenase ALOX12; AID 1671190; purified 12hLO, xylenol orange hydroperoxide absorbance; Potency, µM (top dose mostly 108 µM), for inactives: at the top dose activity change, negative = inhibition, most hits filed as inhibitors; actives 1.1% (n = 580,000)
Target sequence (P18054 whole entry, looked up): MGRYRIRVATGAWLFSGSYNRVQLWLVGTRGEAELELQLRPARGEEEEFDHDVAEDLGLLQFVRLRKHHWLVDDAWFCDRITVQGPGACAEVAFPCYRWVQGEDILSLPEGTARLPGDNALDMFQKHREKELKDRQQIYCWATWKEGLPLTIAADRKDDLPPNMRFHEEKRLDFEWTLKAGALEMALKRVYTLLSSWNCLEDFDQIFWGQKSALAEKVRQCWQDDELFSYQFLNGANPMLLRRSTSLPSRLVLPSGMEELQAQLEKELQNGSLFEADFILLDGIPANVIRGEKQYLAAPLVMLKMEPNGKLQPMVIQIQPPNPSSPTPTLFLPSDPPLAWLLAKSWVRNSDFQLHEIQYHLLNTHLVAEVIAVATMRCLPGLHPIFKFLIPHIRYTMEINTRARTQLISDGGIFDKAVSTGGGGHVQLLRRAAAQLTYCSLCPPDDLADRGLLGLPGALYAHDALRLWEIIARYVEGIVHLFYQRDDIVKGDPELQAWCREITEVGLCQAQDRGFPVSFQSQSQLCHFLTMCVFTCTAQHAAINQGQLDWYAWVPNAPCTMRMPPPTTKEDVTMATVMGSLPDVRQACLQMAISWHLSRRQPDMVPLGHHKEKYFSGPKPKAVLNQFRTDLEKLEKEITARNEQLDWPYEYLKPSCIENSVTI
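Purified human 12hLO (150 nM final) in 25 mM Hepes, 0.01% Triton X-100, pH 7.0 was preincubated 15 min at room temperature with compound. Then 40 uM arachidonic acid was added, 30 min. Hydroperoxide was read by Fe-XO absorbance ratio 573/405 nm.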
TDP1 cell CPT – DT40-hTDP1 cell growth loss with CPT; chicken DT40 Tdp1-/-;hTDP1 cells + 20 nM CPT, ATP luminescence, 48 h; Potency, µM (series often up to 46.2 µM), for the others: top-dose activity change, negative = growth inhibition, actives largely listed as inhibitors; actives 12% (n = 420,000); note: nearly all actives have a fitted effect of over 55% in size
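Chicken DT40 Tdp1-/- cells complemented with human TDP1, 400 cells/well, exposed to compounds plus 20 nM camptothecin for at least 48 h at 37 C; viability read as ATP content by CellTiter-Glo luminescence.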
Gal4-VP16 FLuc – Gal4-VP16 reporter inhibition counter-screen | Potency, µM (titrated, usually from 53.6 µM), for inactives: top-dose activity, negative = inhibition, actives largely listed as inhibitors | actives 3.5% (n = 310,000) | Drosophila S2 Gal4-VP16 UAS-luciferase, luminescence, 20 h | AID 2546;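 note: Gal4-VP16 expression switched on by copper sulfate through the metallothionein promoter; nearly all actives have a fitted effect of over 50% in size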
RORgamma inh – inhibitors of mouse ROR gamma transcriptional activity. Drosophila S2 Gal4-RORgamma UAS-luciferase reporter, 20 h. Potency, µM (doses to about 53.6 µM), for the others: at the top dose activity change, negative = inhibition, usual class: inhibitors. actives 5.4% (n = 310,000). AID 2551; note: nearly all actives have a fitted effect of over 60% in size
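Compounds are pin-transferred onto Drosophila Schneider cells expressing a copper-inducible Gal4–ROR gamma transactivation domain fusion. After 1 hr, copper sulfate is added to 700 uM final; luciferase is read 20 hr later.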
ELG1 repair inh – inhibitors of ELG1-dependent DNA repair in HEK293T cells; AID 504467; actives 2.3% (n = 330,000); HEK293T ELG1-luciferase reporter, luminescence, 16 h; DNA damage induced by 5-fluorouridine; Potency, µM (highest dose often 46.1 µM), for the others: at the highest dose activity change, negative = inhibition, hits mostly inhibitors; note: nearly all actives have a fitted effect of over 55% in size
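HEK293T cells expressing luciferase-tagged ELG1 (2,000/well) received 5-Fluorouridine plus compound or DMSO for 16 hr at 37 °C. Luciferase was read by ONE-Glo luminescence after 30 min at room temperature.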
Starred values were filed as active, the others as inactive; [ ] = another dose, or the depositor's remark. Shown are actives, neighbours in structure and some others; about 15% of the full set was active somewhere. Calls come from the whole dose curve; as a rule, active = well fitted curve in the direction sought with a large enough effect; inconclusive = small, poorly fitted or top-dose-only effect, or another doubt; inactive = no such curve, though single readings can be large; an effect the other way counts as inactive or inconclusive. % is set by controls: 0 for no effect and ±100 for the full control effect; potency is the fitted concentration of half-maximal effect.

`C#CCN(C[C@@H]1[C@@H](OC(=O)NCc2ccco2)[C@@H](OC(=O)NCc2ccco2)Cn2c(=O)n(CCCCCC)c(=O)n21)S(=O)(=O)c1ccc(C)cc1` gave DT40 TDP1 no CPT 9.2µM*, 12-LOX inh inconclusive and TDP1 cell CPT 14.6µM*.
`Cc1ccc(/C=N/NC(=O)c2c(C)nc3ccc(Br)cn23)cc1` gave DT40 TDP1 no CPT 0.581µM*, 12-LOX inh -4.7%, TDP1 cell CPT 0.731µM*, Gal4-VP16 FLuc inconclusive, RORgamma inh 7.08µM* and ELG1 repair inh -3.9%.
`Cc1ccc(NC(=O)c2ncn(CCCNCCCN(C)C)n2)cc1C` gave DT40 TDP1 no CPT inconclusive, 12-LOX inh -28.9% and TDP1 cell CPT inconclusive.
Screening C#CCNC(=O)C1=C[C@H](c2cn(C(C)=O)c3ccccc23)C[C@H](OCc2ccc(CO)cc2)O1 returned DT40 TDP1 no CPT 16.4µM*, 12-LOX inh -10.6%, TDP1 cell CPT 18.4µM*, Gal4-VP16 FLuc -4.8%, RORgamma inh inconclusive and ELG1 repair inh inconclusive.
Screening Cc1nc2ccc(Cl)cc2cc1C(=O)Nc1ccncc1 returned 12-LOX inh -8.4%.
COc1ccc(/C=N/NC(=O)c2cccnc2)cc1CSc1nc2ccccc2s1 was read as DT40 TDP1 no CPT 2.91µM*, 12-LOX inh 29.1%, TDP1 cell CPT 3.66µM*, Gal4-VP16 FLuc 20µM*, RORgamma inh inconclusive and ELG1 repair inh 7.31µM*.
Screening Cc1ccn2c(Cc3ccccc3)c(-c3ccc(Br)cc3)nc2c1 returned DT40 TDP1 no CPT inconclusive, 12-LOX inh inconclusive and TDP1 cell CPT 20.6µM*.
For CC(=NNC(=O)c1ccncc1)c1ccccc1Cl the results were DT40 TDP1 no CPT 7.0%, 12-LOX inh 19.6% and TDP1 cell CPT 8.5%.
For COc1ccc(OC(=O)COc2ccc(C)cc2)cc1 the results were DT40 TDP1 no CPT 3.3%, 12-LOX inh -0.4%, TDP1 cell CPT 0.8%, Gal4-VP16 FLuc -4.4%, RORgamma inh -18.2% and ELG1 repair inh -6.6%.
Screening CC(C)NC(=O)NC[C@H]1O[C@@H](CO)[C@@H](O)[C@H]1N(C)CCN(C)C returned 12-LOX inh 110.6%[176 µM].
CCN1CCCc2cc(CN(CCN3CCOCC3)C(=S)Nc3ccc(OC)c(Cl)c3)ccc21 was read as DT40 TDP1 no CPT 9.2µM*, 12-LOX inh -21.1%, TDP1 cell CPT inconclusive, Gal4-VP16 FLuc 1.3%, RORgamma inh -32.4% and ELG1 repair inh 3.0%.
CC1(c2noc(C3(C)CCOCC3)n2)CCNCC1 was read as 12-LOX inh 38.0%.
Screening Cc1ccccc1-n1c(-c2ccco2)n[nH]c1=S returned DT40 TDP1 no CPT -3.7%, 12-LOX inh inconclusive, TDP1 cell CPT 8.0%, Gal4-VP16 FLuc inconclusive, RORgamma inh 11.2µM* and ELG1 repair inh -8.8%.
For CNC(=O)Nc1ccc(C2(C(=O)Nc3ccc4c(c3)CCC4)CCC2)cc1 the results were 12-LOX inh 38.4%.
Screening COc1ccc(NC(=O)c2ccc(S(=O)(=O)N(C)c3ccccc3)cc2)cn1 returned DT40 TDP1 no CPT inconclusive, 12-LOX inh -14.0%, TDP1 cell CPT 14.6µM*, Gal4-VP16 FLuc inconclusive, RORgamma inh inconclusive and ELG1 repair inh 10.3µM*.
For Cn1nc(CC(=O)Nc2cccc(OC(=O)c3ccc(C(C)(C)C)cc3)c2)c2ccccc2c1=O the results were 12-LOX inh -5.9%.
CC(C)c1noc(-c2cn(C3CCCN(C(=O)c4ccc5c(c4)OCO5)C3)nn2)n1 (centres undefined) was read as 12-LOX inh 1.0%.
For CCn1c(=O)n(CC(=O)N(C)Cc2ccc(C)cc2C)c2ccccc21 the results were 12-LOX inh -1.9%.
C=C(C)c1cccc(C(C)(C)NC(=O)N2CCN(C/C=C/c3ccccc3)CC2)c1 was read as DT40 TDP1 no CPT 23.1µM*, 12-LOX inh -8.2%, TDP1 cell CPT 23.1µM*, Gal4-VP16 FLuc -21.3%, RORgamma inh 0.1% and ELG1 repair inh inconclusive.
Screening COc1ccc(S(=O)(=O)N(CC(=O)N(C)Cc2ccccc2)c2ccc(Cl)cc2)cc1 returned DT40 TDP1 no CPT inconclusive, 12-LOX inh -14.2% and TDP1 cell CPT inconclusive.
Screening CCN1CCN(CC2COc3ccccc3O2)CC1 (centres undefined) returned DT40 TDP1 no CPT 13.0%, 12-LOX inh inconclusive, TDP1 cell CPT 2.1%, Gal4-VP16 FLuc 10.6%, RORgamma inh 0.1% and ELG1 repair inh inconclusive.
Screening Cc1cccc(-n2c(-c3ccco3)n[nH]c2=S)c1 returned DT40 TDP1 no CPT -26.6%, 12-LOX inh inconclusive, TDP1 cell CPT -7.9%, Gal4-VP16 FLuc inconclusive, RORgamma inh 11.2µM* and ELG1 repair inh -1.2%.
Screening COc1ccc(-c2ccc(/C=N/NC(=O)c3cccnc3)o2)c([N+](=O)[O-])c1 returned DT40 TDP1 no CPT 16.4µM*, 12-LOX inh -3.0%, TDP1 cell CPT inconclusive, Gal4-VP16 FLuc inconclusive, RORgamma inh 20µM* and ELG1 repair inh inconclusive.
COc1ccc(-c2ccc3c(c2)S(=O)(=O)c2cccc(C(=O)NCCOc4ccccc4Cl)c2C3=O)cc1OC was read as DT40 TDP1 no CPT 23.1µM*, 12-LOX inh -10.7%, TDP1 cell CPT 23.1µM* and ELG1 repair inh 24.7%.
`COC(=O)c1cccc(OC(=O)/C=C/c2ccc(-c3ccccc3)s2)c1` gave 12-LOX inh 12.7%.
`O=C(O)c1cc(-c2cccc(Cl)c2)nc2c(Cl)cccc12` gave 12-LOX inh -3.3%.
Screening Cc1ccc(S(=O)(=O)CC(=O)Nc2sc3c(c2C(N)=O)CCCC3)cc1 returned DT40 TDP1 no CPT 20.6µM*, 12-LOX inh -2.4% and TDP1 cell CPT 14.6µM*.
For Cc1oc(-c2cccs2)nc1CC(=O)NC(C)C12CC3CC(CC(C3)C1)C2 (centres undefined) the results were 12-LOX inh -4.1%.
